Screening data (PubChem BioAssay)
This excerpt belongs to a sample that is enriched for hits.
VCAM1 TNFa pot: enhances TNF alpha induced VCAM1 expression in HUVEC; HUVEC TNFa-stimulated VCAM-1 immunofluorescence, high-content imaging; scaled per plate to unstimulated/TNFa-only wells; activation, % at 2 µM; hit rate 0.19% among 93,000;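 active = activation above the screen mean plus 3 SD, with well images confirming the hit on visual review, cut at about 28% in these data, passing the limit was not always enough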;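 also: signal is the number of cytoplasmic VCAM-1 stained grains per positive cell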
VCAM1 pot confirm: enhancers of VCAM1 induction in HUVEC – imaging, triplicate retest, confirmation | activation, % at 2 µM | HUVEC TNFa-stimulated VCAM-1 immunofluorescence imaging | 230 tested, under 10 active | shares compounds with VCAM1 TNFa pot;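 active = activation above 30% in triplicate retests at 2 µM, then confirmed by visual review of the well images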;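 also: scaled per plate between unstimulated and TNFa-stimulated DMSO control wells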
* marks the source's active call; other numbers are inactive results.

SMILES | VCAM1 TNFa pot | others
CCOC(=O)c1[nH]c(C)c(C(=O)N2CCC3(CC2)OCCO3)c1C | 116.7* | VCAM1 pot confirm=-9.3
Cc1occc1C(=O)N1CCC2(CC1)OCCO2 | -4.7
Cc1cc(C)c(NC2=NCCCS2)c(C)c1 | 13.5
CCCC(C)C1(CC)C(=O)NC(=Nc2ccccc2OC)NC1=O (centres undefined) | -0.7
COc1ccc(/C=C2\C(=N\O)C3CCN2CC3)cc1 | 12.1
CCCCC(=O)C1C(=O)NC(=O)NC1=O | 5.4
CCC12CN3CCN(CC(C3)/C1=N\O)C2 | 8.1
Cc1ccc(-c2nc3ccccc3c(=O)n2-c2nccs2)cc1 | 55.9* | VCAM1 pot confirm=-17.4
CC1CCC(NCC(O)c2ccccc2)CC1 (centres undefined) | 15.9
C=CCn1c(O)c(C(C)=NCc2cc(OC)cc(OC)c2)c(=O)[nH]c1=O | -6.9
Cc1cc(C=O)c(C)n1CC1CCCO1 (centres undefined) | 2.3
COC(=O)c1cc2c(s1)=NC=NP=2(N1CCOCC1)N1CCOCC1 | -7.9
CCOP(=S)(OCC)c1ccc(N(C)C)cc1 | 10.0
C/C(Cl)=C/CC1(CN2CCCC2=O)C(=O)NC(=O)NC1=O | 106.0* | VCAM1 pot confirm=-14.9
COc1ccc(Cl)cc1NC1=NCC(C)S1 (centres undefined) | -0.2
CC(Cc1ccccc1)NC(=O)NC(C)Cc1ccccc1 (centres undefined) | 33.1* | VCAM1 pot confirm=-16.4
CS(=O)(=O)N1CCCC(C(=O)N2CCC3(CC2)OCCO3)C1 (centres undefined) | -0.7
COc1ccc(OP(=O)(Nc2ccccc2)Nc2ccccc2)cc1 | 5.4
O=C(Nc1ccccc1OC(=O)N1CCOCC1)N1CCOCC1 | -36.8
O=C1CN(C(=O)CN2CCCCC2)C(c2ccccc2)c2cc(Br)ccc2N1 (centres undefined) | -45.7
